Where “and” joins values, the source holds several entries; their conditions need not be identical. Equal values may be shown once. Records with an inconclusive call do not appear. Entries that show only a call come without a potency. Calls of active or inactive are those of the source. Unless noted, calls follow the shape of the dose curve; as a rule, active = well fitted curve in the direction sought with a large enough effect; inconclusive = small, poorly fitted or top-dose-only effect, or another doubt; inactive = no such curve, though single readings can be large; an effect the other way counts as inactive or inconclusive.
Columns and labels:
[1] = Cell Viability - HUV-EC-C (AID 542); conditions: HUV-EC-C endothelial cell viability, qHTS; series mostly up to 92.2 µM;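 also: cells exposed to compound for 40 hours; nearly all actives have a fitted effect of over 35% in size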; also: potency is read from the fitted curve at half-maximal effect
In short: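 Decrease in cellular ATP, quantified by luciferase luminescence, reflects toxicity in normal human vascular endothelial HUV-EC-C cells given compound for 40 hr in complete culture medium. Values are AC50s from concentration-response curves.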

[2] = Cell Viability - Renal Proximal Tubule (AID 545); conditions: renal proximal tubule cells viability; at 91.7 µM (top of the series), primary cells of rat origin unless noted;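 also: cells exposed to compound for 40 hours; nearly all actives have a fitted effect of over 40% in size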
In short: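 Luminescent ATP signal (CellTiter-Glo) served as the viability read-out after 40 hr compound exposure of freshly isolated rat proximal tubule cells at 37 °C. Concentration-dependent ATP loss was fitted with the Hill equation to give AC50.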

[3] = Cellular Toxicity (caspase-3) HUV-EC-C (AID 656); conditions: HUV-EC-C cells, caspase-3 activation (apoptosis), vehicle = 0, 100 µM tamoxifen = 100%; series mostly up to 92.2 µM
In short: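 qHTS; HUV-EC-C, 1000 cells/well; 5 hr settle, 16 hr cmpd, 37°C; Caspase-Glo 3/7, 20 min RT; luminescence. Norm: DMSO = 0%, tamoxifen 100 uM = 100%. Hill-fit AC50.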

[4] = Cellular Toxicity (caspase-3) BJ (AID 658); conditions: BJ fibroblasts, luminescence, normalized: DMSO 0%, staurosporine 100%; series mostly up to 91.7 µM
In short: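 BJ human foreskin fibroblasts, 1000 cells/well, treated 16 hours at 37 °C in complete medium; caspase 3/7 activity by Caspase-Glo luminescence after 1 hr at room temperature. Normalized to DMSO and 10 uM staurosporine; AC50 from Hill fits.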

[5] = Cellular Toxicity (caspase-3) SK-N-SH (AID 661); conditions: SK-N-SH caspase-3 activation, qHTS, DMSO as zero, staurosporine as full; series mostly up to 91.7 µM
In short: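 Caspase 3/7 activation is measured as a luminescence increase from aminoluciferin released by substrate cleavage in SK-N-SH cells after 16 hr compound treatment; values are AC50 from concentration-response curves.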

[6] = Cellular Toxicity (caspase-3) H-4-II-E (AID 663); conditions: H-4-II-E rat hepatoma, scaled: DMSO 0%, 100 µM tamoxifen 100%; series mostly up to 92.2 µM;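 also: cells exposed to compound for 16 hr before readout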
In short: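 Rat hepatoma H-4-II-E cells (1500/well) plated 5 hr, then exposed to compound titrations for 16 hr at 37 °C. Caspase-Glo 3/7 luminescence read after 20 min at RT; data normalized to DMSO and 100 uM tamoxifen, AC50 from Hill fits.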

[7] = Cellular Toxicity (caspase-3) N2a (AID 665); conditions: N2a cells, luminescence, normalized: DMSO 0%, 10 µM staurosporine 100%; at 92.2 µM (top of the series);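 also: compound exposure lasted 16 h at 37 °C before readout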
In short: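 Plated mouse neuroblastoma N2a cells received titrated compounds for 16 h in complete medium. Caspase activity was then detected with a peptide-aminoluciferin luminescent reagent.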

[8] = Cellular Toxicity (caspase-3) NIH 3T3 (AID 666); conditions: NIH 3T3 caspase-3 activation, apoptosis/toxicity, 0% DMSO, 100% is 100 µM tamoxifen; series mostly up to 92.2 µM;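 also: caspase signal read after 16 h compound exposure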
In short: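 Concentration-response qHTS in NIH 3T3 mouse fibroblasts scores caspase-3/7 activation as rising luminescence after 16 hr compound exposure. Signals are scaled between DMSO-only and 100 uM tamoxifen.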

[9] = Cellular Toxicity (caspase-3) Renal Proximal Tubule (AID 667); conditions: renal proximal tubule cells; at 91.7 µM (top of the series), primary cells freshly taken from rat, solvent-only wells 0%, staurosporine 100% unless noted;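 also: cells exposed to compound for 16 hours at 37 °C before detection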
In short: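 AC50 derived by standard Hill fit of concentration-response data, normalized between DMSO basal and 10 uM staurosporine as 100% stimulation. Cells: primary rat kidney proximal tubule, 16 h treatment at 37 °C.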

[10] = Cell Viability - LYMP1-002 - Assay at 16 hr (AID 948); conditions: LYMP1-002 lymphoblastoid cell viability; series mostly up to 92.2 µM; also: potency is read from the fitted curve at half-maximal effect
In short: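 Seed 2500 LYMP1-002 cells per well in complete medium and hold 5 hr at 37 C. Add compound across a concentration series and incubate 16 hr at 37 C. Add CellTiter-Glo, wait 30 min at room temperature, read luminescence.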

[11] = qHTS assay for small molecule agonists of retinoid X receptor alpha signaling (AID 588544); conditions: HEK293T RXRa-UAS-bla, beta-lactamase reporter, 18 h; 530 nm emission
[12] = qHTS assay for small molecule antagonists of retinoid X receptor alpha signaling (AID 588546; active = well fitted inhibition curve with a large enough effect in the signal ratio, with a control signal flat, not every such curve was filed as active; the % refers to the signal ratio;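 also: cells stimulated with 9-cis-retinoic acid as agonist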); conditions: HEK293T RXRa-UAS-bla, beta-lactamase ratio, antagonist mode; measured here: W530 green channel, cytotoxicity proxy
In short: (§1)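 Beta-lactamase reporter inhibition, read as CCF4 fluorescence ratio (ex 405, em 460/530 nm) after 2 h at RT. HEK293T UAS-bla cells, 2500/well, were stimulated with 9-cis-RA at 500 or 100 nM final alongside test compound for 18 h at 37 C.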

[13] = biological target: Retinoic acid receptor RXR-alpha (Homo sapiens) (UniProt P19793); test: as above; conditions: HEK293T RXRa-UAS-bla, beta-lactamase ratio, antagonist mode
Chain of Retinoic acid receptor RXR-alpha (Homo sapiens) (P19793 whole entry, looked up): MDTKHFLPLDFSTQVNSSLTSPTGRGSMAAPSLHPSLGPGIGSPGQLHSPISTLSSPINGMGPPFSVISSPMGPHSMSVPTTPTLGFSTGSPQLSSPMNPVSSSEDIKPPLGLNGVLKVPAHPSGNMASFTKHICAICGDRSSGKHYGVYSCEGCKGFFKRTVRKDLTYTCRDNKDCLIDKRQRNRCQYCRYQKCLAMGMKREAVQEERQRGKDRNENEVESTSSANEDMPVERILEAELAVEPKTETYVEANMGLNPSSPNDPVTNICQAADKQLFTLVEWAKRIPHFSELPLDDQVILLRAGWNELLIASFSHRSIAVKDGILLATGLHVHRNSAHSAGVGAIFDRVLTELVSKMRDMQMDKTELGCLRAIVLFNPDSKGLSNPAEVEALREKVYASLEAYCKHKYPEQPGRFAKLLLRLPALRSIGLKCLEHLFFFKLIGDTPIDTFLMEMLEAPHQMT
In short: as §1

[14] = biological target: Voltage-gated inwardly rectifying potassium channel KCNH2 (Homo sapiens) (UniProt Q12809); test: qHTS Assay for Small Molecule Inhibitors of the Human hERG Channel Activity (AID 588834); conditions: U2OS BacMam hERG, FluxOR thallium flux fluorescence; series mostly up to 92.2 µM;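 also: lower thallium flux fluorescence means stronger hERG block; nearly all actives have a fitted effect of over 50% in size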; also: potency is read from the fitted curve at half-maximal effect
Chain of Voltage-gated inwardly rectifying potassium channel KCNH2 (Homo sapiens) (Q12809 whole entry, looked up): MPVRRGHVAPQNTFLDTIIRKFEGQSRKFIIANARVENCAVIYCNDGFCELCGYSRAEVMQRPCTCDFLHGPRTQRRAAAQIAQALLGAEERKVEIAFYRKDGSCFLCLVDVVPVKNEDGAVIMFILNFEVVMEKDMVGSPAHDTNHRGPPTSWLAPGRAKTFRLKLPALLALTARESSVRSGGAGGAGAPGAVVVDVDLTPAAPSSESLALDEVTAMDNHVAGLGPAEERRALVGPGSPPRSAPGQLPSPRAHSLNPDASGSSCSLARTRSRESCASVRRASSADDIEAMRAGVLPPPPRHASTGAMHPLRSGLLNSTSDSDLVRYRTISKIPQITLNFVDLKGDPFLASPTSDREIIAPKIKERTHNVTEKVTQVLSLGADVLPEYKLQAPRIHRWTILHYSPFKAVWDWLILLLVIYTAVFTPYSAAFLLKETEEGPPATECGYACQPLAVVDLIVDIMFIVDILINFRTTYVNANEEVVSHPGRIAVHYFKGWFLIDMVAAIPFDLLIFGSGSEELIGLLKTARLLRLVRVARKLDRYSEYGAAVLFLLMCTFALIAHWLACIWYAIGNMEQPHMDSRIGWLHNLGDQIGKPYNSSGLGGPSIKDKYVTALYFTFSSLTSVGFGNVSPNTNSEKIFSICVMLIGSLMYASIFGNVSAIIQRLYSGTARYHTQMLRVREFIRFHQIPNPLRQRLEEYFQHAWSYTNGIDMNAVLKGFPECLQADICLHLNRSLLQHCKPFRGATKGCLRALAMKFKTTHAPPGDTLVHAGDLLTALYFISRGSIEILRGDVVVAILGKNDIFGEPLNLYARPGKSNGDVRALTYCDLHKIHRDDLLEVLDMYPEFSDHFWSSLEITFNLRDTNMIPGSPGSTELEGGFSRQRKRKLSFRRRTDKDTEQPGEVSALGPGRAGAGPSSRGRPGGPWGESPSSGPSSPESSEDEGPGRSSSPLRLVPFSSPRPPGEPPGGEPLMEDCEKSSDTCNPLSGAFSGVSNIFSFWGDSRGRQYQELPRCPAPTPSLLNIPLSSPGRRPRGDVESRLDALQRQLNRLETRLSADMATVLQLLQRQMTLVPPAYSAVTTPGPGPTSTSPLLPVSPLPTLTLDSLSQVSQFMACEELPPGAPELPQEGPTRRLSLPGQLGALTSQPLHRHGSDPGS
In short: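 hERG-BacMam U2OS, 2000 cells/well; 0.7X FluxOR loading 1 hr RT dark; cpd ~10 min 37 °C; stim buffer; FDSS fluorescence 2 min @ 1 s; AC50 Hill fit.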

[15] = qHTS assay for small molecule agonists of the antioxidant response element (ARE) signaling pathway (AID 651741; active = well fitted activation curve with a large enough effect in the signal ratio; the % refers to the signal ratio; also: potency is read from the fitted curve at half-maximal effect); conditions: HepG2 ARE-bla reporter, beta-lactamase FRET ratio, 16 h; series mostly up to 96 µM
In short: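 HepG2 ARE-bla cells plated at 2,000 cells/well and incubated 5 h at 37 C/5% CO2 received 23 nL compound in DMSO. After 16 h at 37 C, LiveBLAzer B/G FRET substrate was applied for 2 h at room temperature and fluorescence read.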

[16] = qHTS assay for small molecule activators of the p53 signaling pathway (AID 651743; active = well fitted activation curve with a large enough effect in the signal ratio, not every such curve was filed as active; the % refers to the signal ratio); conditions: HCT-116 p53RE-bla, beta-lactamase FRET ratio, 16 h; activation: stronger effect = higher value
In short: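 HCT-116 p53RE-bla, 4,000 cells/well; 5 h settle; cpd/DMSO 16 h, 37 C; LiveBLAzer B/G 2 h RT; fluorescence intensity.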

[17] = qHTS assay for small molecule disruptors of the mitochondrial membrane potential - 5 hr assay (AID 651755; calls by dose curve; also: nearly all actives have a fitted effect of over 40% in size; also: potency is read from the fitted curve at half-maximal effect); conditions: JC-1-type ratio dye; series mostly up to 92.2 µM
In short: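 HepG2 cells (2,000/well), attached overnight, exposed to compound 5 hr at 37C, then Mito-MPS dye 30 min. Fluorescence read for monomers (490/535 nm) and aggregates (540/590 nm).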

[18] = biological target: Tumor necrosis factor (Homo sapiens) (UniProt P01375); test: qHTS assay to identify small molecules that stimulate Tumor Necrosis Factor-alpha (TNF-alpha) secretion (AID 651757; active = well fitted curve in the direction sought with a large enough effect in the signal ratio; the % refers to the signal ratio); conditions: Human cells, HTRF 665/615 ratio; series mostly up to 92.2 µM
Chain of Tumor necrosis factor (Homo sapiens) (P01375 whole entry, looked up): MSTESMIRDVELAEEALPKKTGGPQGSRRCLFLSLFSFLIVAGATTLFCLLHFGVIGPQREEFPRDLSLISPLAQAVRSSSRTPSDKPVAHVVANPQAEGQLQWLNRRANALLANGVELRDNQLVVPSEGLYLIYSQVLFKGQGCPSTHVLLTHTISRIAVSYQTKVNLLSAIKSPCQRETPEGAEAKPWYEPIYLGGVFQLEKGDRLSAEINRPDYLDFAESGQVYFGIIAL
In short: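 Secreted TNF-alpha from compound-treated THP-1 cells (17 hrs, 37 C) was quantified with a homogeneous time-resolved fluorescence antibody assay.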

[19] = qHTS assay for small molecule agonists of the antioxidant response element (ARE) signaling pathway measured by Nrf2-dependant transcriptional activity (AID 720636; active = well fitted curve in the direction sought with a large enough effect in the repeat runs; an effect the other way counts as inactive or inconclusive); conditions: ARE-luc HepG2, Nrf2 luciferase reporter, 16 h; series mostly up to 92.4 µM
In short: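 Quantitative HTS format in HepG2 cells stably expressing an ARE-luciferase reporter; 16 hr compound treatment at 37 C, luciferase signal detected with ONE-Glo.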

[20] = biological target: Nuclear receptor subfamily 1 group I member 2 (Rattus norvegicus) (UniProt Q9R1A7); test: qHTS assay for small molecule activators of the rat pregnane X receptor (rPXR) signaling pathway (AID 651751; call rule not given here); conditions: rPXR reporter cells, luciferase (One-Glo), 24 h
Chain of Nuclear receptor subfamily 1 group I member 2 (Rattus norvegicus) (Q9R1A7 whole entry, looked up): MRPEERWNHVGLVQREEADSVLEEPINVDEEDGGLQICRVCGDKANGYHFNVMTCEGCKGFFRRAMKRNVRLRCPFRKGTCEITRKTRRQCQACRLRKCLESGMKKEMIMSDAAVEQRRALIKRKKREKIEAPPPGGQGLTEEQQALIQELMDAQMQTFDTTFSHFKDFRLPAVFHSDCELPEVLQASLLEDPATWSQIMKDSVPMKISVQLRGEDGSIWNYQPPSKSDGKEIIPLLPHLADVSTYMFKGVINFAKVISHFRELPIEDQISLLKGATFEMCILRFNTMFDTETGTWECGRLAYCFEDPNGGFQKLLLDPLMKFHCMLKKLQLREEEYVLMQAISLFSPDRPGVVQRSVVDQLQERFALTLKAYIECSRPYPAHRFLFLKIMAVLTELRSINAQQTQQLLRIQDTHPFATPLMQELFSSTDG

COC(=O)NC(=S)Nc1ccccc1NC(=S)NC(=O)OC
Potency [1]: inactive
activity change, negative = cytotoxicity [2]: -14.2% (inactive)
outcome [3]: inactive
outcome [4]: inactive
outcome [5]: inactive
outcome [6]: inactive
caspase-3 activation [7]: 0.433% (inactive)
outcome [8]: inactive
caspase-3 activation [9]: -3.02% (inactive)
Potency [10]: inactive
max response [11]: 18.1% and -8.17%
max response [12]: 3.84% and -2.84%
max response [13]: -8.67% (inactive) and 3.08% (inactive)
Potency [14]: inactive
Potency [15]: 37.6 µM (active)
activation [16]: 0% (inactive) and 3.95% (inactive)
Potency [17]: inactive
outcome [18]: inactive
outcome [19]: inactive
max response [20]: 13.9% (inactive) and 14.6% (inactive)

COP(=S)(OC)Oc1ccc([N+](=O)[O-])cc1
Potency [1]: inactive
activity change, negative = cytotoxicity [2]: -3.77% [at 91.7 µM] (inactive)
outcome [3]: inactive
outcome [4]: inactive
outcome [5]: inactive
outcome [6]: inactive
caspase-3 activation [7]: -2.62% (inactive)
outcome [8]: inactive
caspase-3 activation [9]: -6.77% [at 91.7 µM] (inactive)
Potency [10]: inactive
max response [11]: -22.5% and 4.79%
max response [12]: -15.3% and -6.14%
max response [13]: -10.1% (inactive) and -10.7% (inactive)
Potency [14]: inactive
Potency [15]: inactive
activation [16]: 0.285% (inactive) and 1.15% (inactive)
Potency [17]: inactive
outcome [18]: inactive
outcome [19]: inactive
max response [20]: 8.93% (inactive) and 0.334% (inactive)

ClC1=C(Cl)C2(Cl)C3C4CC(C5OC45)C3C1(Cl)C2(Cl)Cl (stereo not given)
Potency [1]: inactive
activity change, negative = cytotoxicity [2]: -5.71% [at 91.7 µM] (inactive)
outcome [3]: inactive
outcome [4]: inactive
outcome [5]: inactive
outcome [6]: inactive
caspase-3 activation [7]: -1.24% (inactive)
outcome [8]: inactive
caspase-3 activation [9]: -4.43% [at 91.7 µM] (inactive)
Potency [10]: 12.6 µM (active)
Potency [14]: 35.5 µM (active)
Potency [15]: 42.2 µM (active)
Potency [17]: inactive
outcome [18]: inactive
outcome [19]: inactive

c1ccc(N=Nc2ccccc2)cc1
Potency [1]: inactive
activity change, negative = cytotoxicity [2]: -6.36% (inactive)
outcome [3]: inactive
outcome [4]: inactive
outcome [5]: inactive
outcome [6]: inactive
caspase-3 activation [7]: -2.4% (inactive)
outcome [8]: inactive
caspase-3 activation [9]: 1.95% (inactive)
Potency [10]: inactive
max response [11]: 8.95% and -1.18%
max response [12]: -17.4% and -6.96%
max response [13]: -1.15% (inactive) and 2.93% (inactive)
Potency [14]: inactive
activation [16]: -2.32% (inactive) and -5.83% (inactive)
Potency [17]: inactive
outcome [18]: inactive
outcome [19]: inactive
max response [20]: -2.25% (inactive) and 1.3% (inactive)

CNC(=O)N(C)c1nnc(C(C)(C)C)s1
max response [11]: -5.03%
max response [12]: -11.1%
max response [13]: -28.5% (inactive)
Potency [15]: inactive
activation [16]: -3.47% (inactive)
max response [20]: 4.69% (inactive)

CCCCCCCCCc1ccc(O)cc1
Potency [1]: 31.6 µM (active)
activity change, negative = cytotoxicity [2]: -80.8% (active)
outcome [3]: inactive
outcome [4]: inactive
outcome [5]: inactive
outcome [6]: inactive
caspase-3 activation [7]: 98.6% (active)
outcome [8]: inactive
caspase-3 activation [9]: 172% (active)
Potency [10]: inactive
max response [11]: -5.72%
max response [12]: -16.1%
max response [13]: 0.938% (inactive)
Potency [14]: 31.6 µM (active)
Potency [15]: 75 µM (active) and 30.6 µM (active)
activation [16]: -1.55% (inactive) and -0.009% (inactive)
Potency [17]: 16.8 µM (active)
outcome [18]: inactive
outcome [19]: inactive
max response [20]: -1.03% (inactive) and 0.419% (inactive)

Source: PubChem BioAssay (NCATS)
